Neddylation inh = inhibitors of cullin neddylation, primary screen, biochemical, TR-FRET, uHTS, NAE and Ubc12. NEDD8-conjugating enzyme Ubc12 (Homo sapiens) + NEDD8-activating enzyme E1 regulatory …. inhibition, % at 25 µM. 0.58% of 360,000 active; in the data active = inhibition above about 36%
Bfl-1 A1 inh = caspase 3/7 activation in MEF A1-2A-BIM cells, primary screen, A1 inhibitor project, cell-based, luminescence, HTS; Caspase-Glo 3/7 luminescence, 3 h; percent of clofoctol response, vehicle zero; caspase activation, % (no concentration beside the values); 0.066% of 330,000 active; AID 2462, 2010;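 active = over half of replicate activation scores above 10%, or exactly half above 10 with the replicate mean above 10; inconclusive = replicate mean below 10 yet half the replicates above 10; inactive = over half of replicates below 10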
dFosB activator = activators of delta FosB homodimer, primary screen, biochemical, fluorescence polarization, TAMRA-CDK5 oligo, single point; Protein FosB (Mus musculus), P13346; purified delta FosB; percent of positive-control signal above neutral wells; activation, % at 25 µM; 0.99% of 340,000 active; AID 493131, 2011;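 active = mean activation above about 17%, with every replicate also reaching it, limit read from the data, passing the limit was not always enough; inconclusive = only one of the two conditions met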
Target sequence (P13346 whole entry, looked up): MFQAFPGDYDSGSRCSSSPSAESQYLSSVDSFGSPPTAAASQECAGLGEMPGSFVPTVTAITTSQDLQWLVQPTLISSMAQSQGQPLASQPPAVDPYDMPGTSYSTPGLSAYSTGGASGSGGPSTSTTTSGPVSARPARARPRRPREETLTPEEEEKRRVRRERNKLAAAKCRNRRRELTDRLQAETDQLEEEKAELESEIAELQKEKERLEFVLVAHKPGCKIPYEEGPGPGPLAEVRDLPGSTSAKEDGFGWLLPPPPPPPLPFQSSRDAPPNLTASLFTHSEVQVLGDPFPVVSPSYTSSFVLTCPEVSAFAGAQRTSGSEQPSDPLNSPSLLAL
Vif imaging = HIV Vif self-association inhibitors, primary screen, imaging, HEK293T, single point. inhibition, % at 7.49 µM. AID 602346, 2012. 0.35% of 340,000 active. HEK293T cells, Vif self-association by quenched fluorescence, 24 h; in the data active = inhibition above about 50%, passing the limit was not always enough; inconclusive = no clear call, values can overlap the other calls; inactive = below about 31%
GSIS activator = GLuc luminescence reporter in INS-1E cells, primary screen for activators of glucose-dependent secretion of insulin. INS-1E GLuc reporter insulin secretion, 2-3 h. activation, % at 16.6 µM. 0.61% of 370,000 active. AID 743287, 2014;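 active = lowest replicate activation of at least 40%, so every replicate reaches that level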;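 note: 0% = median of neutral control wells and 100% = median of IBMX positive control wells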
The depositor's hits bear a star; ? = inconclusive; . = not tested or not shown; ! = not active in a repeat. Rows were chosen to be rich in hits. Some 1.9% of all compounds tested hit in one or more screens of this group.

SMILES	Neddylation inh	Bfl-1 A1 inh	dFosB activator	Vif imaging	GSIS activator
COC(=O)C1=CN(c2ccc(OC)cc2)C=C(C(=O)OC)C1c1cc(OC)c(OC)cc1OC	59*	1	-2	-9	9
CCC(CC)CN1CCN=C1Nc1ccccc1	1	-1	-10	-4	59*
COc1ccc2c3c(n(C)c2c1)[C@@H](CO)N(Cc1ccccc1)CC31CN(S(C)(=O)=O)C1	.	.	.	.	2
COc1ccccc1NC(=O)N[C@H]1CC[C@H](CCNS(=O)(=O)c2ccccc2)O[C@H]1CO	.	.	.	.	7
Cn1ncc2c(Nc3ccc(Cl)cc3)ncnc21	30	0	-6	2	14
CN1CCN(S(=O)(=O)c2ccc(Br)c3nsnc23)CC1	-30	-1	5	-4	18
COc1cccc(C(=O)Nc2ccc3c(c2)C(=O)N(C)[C@H]2CC[C@H](CC(=O)NCC(F)(F)F)O[C@H]2CO3)c1	.	.	.	.	-5
Nc1nnn(CC(=O)N/N=C/c2cccc(Cl)c2)n1	-12	1	-4	61*	13
Fc1cccc(CN2C[C@@H]3N[C@H](C2)C3c2ccc(/C=C/c3ccccc3)cc2)c1 (stereo partly specified)	.	.	.	.	471*!
COc1ccc(/C=N/NC(=O)c2nnn(-c3nonc3N)c2-c2cccc(OC)c2)cc1	24	-2	-1	6	-3
COc1ccc(OC)c2c1C(=O)c1ccccc1C2=O	.	0	.	.	34
COc1ccc(S(=O)(=O)N[C@@H]2CC[C@@H](CC(=O)O)O[C@@H]2CO)cc1	.	.	.	.	8
CC1(C)Cc2c(C#N)c(NCC3CCCO3)nc(-c3ccco3)c2CO1 (stereo unspecified)	49*	-1	-10	-1	.
Clc1ccc(-n2nnnc2Sc2ncnc3sccc23)cc1	-85	0	-3	184*	-7
COc1ccc(-c2ccc([C@@H]3[C@@H](CO)N4C(=O)CN(Cc5ccccc5)C[C@H]34)cc2)cc1	.	.	.	.	-9
CCCCc1c(-c2ccc(F)cc2F)ncn1CCc1ccccc1OC	1	.	.	.	120*
CC(C)(O)C#Cc1ccc([C@H]2[C@@H](CO)N3CCCCN(S(C)(=O)=O)C[C@H]23)cc1	.	.	.	.	6
Cc1nc(NC(=O)c2ccc(Br)o2)ccc1Br	1	.	1	-7	-5
Cc1ccccc1S(=O)(=O)N1CCCCN2[C@H](C1)[C@H](c1ccc(-c3cccc(F)c3)cc1)[C@@H]2CO	.	.	.	.	-2
O=C(COc1ccccc1)Nc1ccc(Cl)c(-c2nc3ncccc3o2)c1	-46	-1	-4	16	.
O=C(Nc1nc(-c2ccc([N+](=O)[O-])cc2)cs1)C1=COCCO1	-25	.	.	-2	.
Cc1cc2c(c(=O)n1Cc1ccccn1)C(c1ccc3c(c1)OCO3)C(C#N)=C(N)O2 (stereo unspecified)	-76	1	-3	3	.
CC1(C)C2([N+](=O)[O-])CN3CC1([N+](=O)[O-])CN(C2)C3c1ccccc1 (stereo unspecified)	-4	0	5	0	56*
C=C[C@@]1(C)CC(=O)[C@]2(O)[C@@]3(C)[C@@H](O)CCC(C)(C)[C@@H]3[C@H](O)[C@H](OC(C)=O)[C@@]2(C)O1	2	2	1	75*	99*
CN1CCN(c2ccc(S(=O)(=O)N3CCCCC3)cc2NC(=O)/C=C/c2ccc(Cl)c([N+](=O)[O-])c2)CC1	-13	0	52*	4	-56
SMILES	Neddylation inh	Bfl-1 A1 inh	dFosB activator	Vif imaging	GSIS activator
Cc1sc(NC(=O)C2CCCC2)c(C#N)c1C	2	0	4	-8	.
CCOCCCNc1c2c(nc3cc(-c4ccc(F)cc4)nn13)CCC2	5	1	-2	-2	-2
O=C(COC(=O)/C=C/c1ccc([N+](=O)[O-])cc1)Nc1ccc2[nH]c(=O)[nH]c2c1	-2	.	31*	1	32
COc1ccc(Cn2cc3c(-c4ccc(F)cc4)nnc-3c3cc(OC)c(OC)cc32)cc1	.	0	34*	183	.
CCOc1ccc2c(C)c(C(=O)O)oc2c1OCC	.	0	3	55*	14
Cc1cc(C)cc(NC(=O)CCc2nc3sc4c(c3c(=O)[nH]2)CCCC4)c1	-255	-1	10	151*	13
COC(=O)C1=C(C)N(Cc2ccccc2C(F)(F)F)C(=NCc2ccc(C(F)(F)F)cc2)NC1c1ccccc1 (stereo unspecified)	.	.	.	.	-26
Cc1ccc(-c2nc3ncccc3o2)cc1NC(=O)c1ccc2c(c1)OCO2	-22	.	-14	51*	-4
COc1ccc(-c2ccc(SCC(=O)NC3CCCCC3)nn2)cc1OC	-7	0	-5	-9	105*

Screening results: PubChem BioAssay, several laboratories
